Bioassay records as filed in PubChem.
697 NFkB inh: lowers PMA/ionomycin-induced NF-kB signal in 697 B cells | 330,000 tested, 0.33% active | AID 435022 | inhibition, % at 4 µM | 697 B-cell NF-kB luciferase reporter, 16 h; in the data active = inhibition above about 35%
KLF5 inhibitor: inhibitors of KLF5 expression; DLD-1 KLF5 promoter-luciferase reporter, luminescence; inhibition, % at 5 µM; 290,000 tested, 0.23% active;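 active = inhibition above a per-plate limit of that plate's mean compound inhibition plus 3 SD, cut at about 60% in these data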;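 note: 0% = DMSO wells and 100% = LY294002 at 200 µM; higher means less KLF5 promoter-driven luciferase light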
ANO1 activ: mouse TMEM16A channel activation, primary screen | Q8BHY3 | B-score at 10 µM | HEK293 TMEM16A/YFP-H148Q/I152L, iodide quench fluorescence; hits give low values | 340,000 tested, 0.3% active | AID 623877;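 active = fluorescence-ratio B-score plate-corrected deviation score at least 3 library SD below zero, with starting fluorescence score within 5 deviations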;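 note: channel opened by trigger with iodide after compound preincubation; score built on the fluorescence ratio of max minus min over baseline; more negative score means more quench and so TMEM16A activation or potentiation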
Jurkat NFkB inh: lowers PMA/ionomycin-induced NF-kB signal in Jurkat cells | PMA/ionomycin-induced NF-kB luciferase reporter, luminescence | inhibition, % at 4 µM | 330,000 tested, 0.53% active | AID 435003; in the data active = inhibition above about 50%
TMEM16A inh: mouse TMEM16A channel inhibition, primary screen | Q8BHY3 | HEK293 TMEM16A/YFP iodide influx fluorescence, ionomycin | normalized B-score (activity score, 25-100; higher = stronger inhibition) at 10 µM | 310,000 tested, 1.2% active | AID 588511;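 active = ratio plate-corrected score three or more library SD toward inhibition, starting fluorescence score within five deviations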;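 note: score derived from kinetic fluorescence span divided by baseline fluorescence per well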
aSyn 5UTR inh: MLPCN primary screen, SNCA 5' untranslated region; AID 1813; alpha-synuclein 5'UTR reporter, inhibitor activity; inhibition, % (tested at 7.5 µM); 300,000 tested, 0.82% active; in the data active = inhibition above about 60%;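 note: H4 neuroglioblastoma cells stably carrying SNCA 5'UTR luciferase fusion; 0% = DMSO wells and 100% = positive control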
TMEM16A reconf: re-confirmation of mouse TMEM16A chloride channel inhibitors. shares compounds with TMEM16A inh. HEK293 TMEM16A/YFP-H148Q, iodide quench fluorescence; ionomycin added to raise cell calcium. inhibition, % at 10 µM. 2,300 tested, 39% active. AID 652189;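 active = mean duplicate percent inhibition, scaled so buffer wells are 0 and the reference blocker 100, over three buffer SD above buffer mean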
TMEM16A Ca cntr: counter-screen for TMEM16A inhibitors: effect on calcium mobilization; shares compounds with TMEM16A inh; TMEM16A/YFP HEK293, Fluo4 calcium mobilization; calcium response (% of ionomycin), % at 10 µM; 2,300 tested, 2% active; AID 652231;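 active = duplicate-averaged calcium signal over 20% of the ionomycin maximum, relative to buffer baseline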;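 note: each well's signal is peak minus trough fluorescence divided by its pre-addition baseline; 0% = buffer wells and 100% = ionomycin wells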
Parental YFP cnt: parental YFP-HEK293 iodide quench counter-screen activity; AID 652233; YFP ratio F(max-min)/F0 at 10 µM; shares compounds with TMEM16A inh; 2,300 tested, under 10 active; ionomycin;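 active = yellow fluorescent protein signal ratio exceeding the buffer control mean by over 5 SD of those controls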;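 note: ratio is mean of duplicate wells from kinetic YFP trace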
ClC-1 inh: rat ClC-1 inhibition, TMEM16A specificity screen | shares compounds with TMEM16A inh | CHO ClC-1-YFP, iodide influx fluorescence quench; iodide control reads 0, buffer control 100 | 2,300 tested, under 10 active | ratio percent, % at 10 µM;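 active = duplicate-mean ratio percent above the mean of iodide-only control wells, which defines zero, plus 5 of their SD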;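 note: higher percent means stronger block of ClC-1 iodide influx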
* hit, by the source's call; i = inactive; . = not tested or not shown. Sampled rows, rich in hits. Any-hit rate of the full collection: about 2.5%.

SMILES	697 NFkB inh	KLF5 inhibitor	ANO1 activ	Jurkat NFkB inh	TMEM16A inh	aSyn 5UTR inh	TMEM16A reconf	TMEM16A Ca cntr	Parental YFP cnt	ClC-1 inh
O=C(NCC(=O)N1CCOCC1)c1ccc(Br)o1	-44.9	.	i	-46.6	i	7.3	.	.	.	.
CCN(CC)CC(=O)Nc1nc(-c2ccc(Cl)cc2)cs1	-2.3	-22.1	i	-6.5	100*	-33.5	i	i	-1.03	-12.0
CCN(CCNCC(O)COc1ccccc1C(C)C)c1cccc(C)c1 (configuration not stated)	1.3	-18.2	i	-9.1	i	4.1	33.5%*	i	-1.01	-15.5
Cc1ccccc1OCC(=O)N/N=C/c1cc2ccccc2nc1Cl	-13.3	-12.9	i	9.6	25*	-55.1	20.0%*	i	-1.05	-15.5
CC1Sc2ccc(S(=O)(=O)N3CCC(C(=O)Nc4ccc(Cl)cc4)CC3)cc2NC1=O (configuration not stated)	-16.7	-14.0	i	30.4	25*	-20.1	32.0%*	i	-1.35	-10.5
COc1ccc2c(c1O)C(=O)c1ccccc1C2=O	-6.9	-10.3	.	-9.6	i	16.6	.	.	.	.
CCc1ccc(CN2CCN(C(=O)c3cccc(OC)c3OC)CC2)cc1	-38.1	-25.7	i	28.5	25*	9.7	i	i	-0.97	1.0
COc1cc2c(cc1OC)C(COc1ccccc1OC)N(C(C)=O)CC2 (configuration not stated)	-13.0	-18.8	i	2.5	i	-2.0	.	.	.	.
COc1cc(NC(=O)CSCC(=O)Nc2cccc(C(F)(F)F)c2)c(Cl)cc1Cl	-4.6	1.9	i	29.6	100*	-1.1	i	i	-0.994	-9.0
CC(C)(C)C1CCc2onc(C(=O)Nc3ccc(F)cc3F)c2C1 (configuration not stated)	9.8	7.5	i	-16.6	100*	-18.9	i	i	-1.03	-3.5
O=C(Nc1ccc2c(c1)OCCO2)C1CCC1	4.3	-22.5	i	-13.0	100*	-23.5	i	i	-0.991	4.0
COCCCNC(=O)C1CCC(CNS(=O)(=O)c2ccc3c(c2)N(C(C)=O)CCO3)CC1 (configuration not stated)	-3.8	-16.9	i	1.4	i	-11.2	.	.	.	.
CN(c1cccc(NC(=O)Nc2cccc(Cl)c2)c1)S(C)(=O)=O	-71.7	-125.4	i	-56.1	100*	-91.6	42.5%*	i	-1.05	-12.0
Cc1ccc(-c2cn3nc(C)c(C)nc3n2)cc1	-113.7	-49.6	i	-71.5	i	72.7*	i	i	-1.03	-12.5
C/C=C(/C)C(=O)O[C@@H]1c2c(ccc3ccc(=O)oc23)OC(C)(C)[C@@H]1OC(=O)/C(C)=C\C	13.9	-26.4	i	10.3	100*	2.5	23.0%*	i	-1.08	-8.5
CSc1nsc(SCC(=O)Nc2ccccc2)n1	-6.7	-29.0	i	-52.9	i	-35.2	.	.	.	.
CCc1nnc(NC(=O)CSc2ccc(-c3ccc(-n4cccn4)cc3)nn2)s1	-40.4	.	i	-28.7	i	-98.4	.	.	.	.
COC(=O)c1ccccc1NC(=O)CNc1cc(OC)c(OC)cc1C	25.6	-20.8	i	45.9	25*	18.9	i	i	-1.11	-14.0
Cc1ccc(Cn2ncc3c(N4CCN(c5ccc(C)cc5)CC4)ncnc32)cc1	0.9	-15.3	i	42.5	100*	30.1	23.5%*	i	-1.02	-10.0
O=C(Nc1nc(-c2nc3ccccc3s2)cs1)c1ccc(S(=O)(=O)N2CCOCC2)cc1	-135.1	-29.5	i	-5.5	100*	-75.2	33.0%*	i	-0.908	-21.5
CNC(=S)N(Cc1cc2cc(C)ccc2n2nnnc12)CC(C)(C)CN(C)C	-9.5	-20.3	i	-4.3	i	-2.8	.	.	.	.
COc1ccc(N(C(=O)c2snc(C(N)=O)c2N)C(C(=O)NC2CCCC2)c2cc(OC)ccc2OC)cc1 (configuration not stated)	12.2	-11.9	i	-0.8	i	22.5	.	.	.	.
O=C(O)c1ccc2c(=O)n(Cc3ccccc3)c(SCc3ccc([N+](=O)[O-])cc3)nc2c1	-0.6	-40.5	i	31.1	25*	2.0	19.0%*	i	-1.12	-4.5
COc1ccc2c(c1)c(=O)oc1c(C)c(OC(C)C(=O)N[C@@H](Cc3c[nH]c4ccc(O)cc34)C(=O)O)ccc12 (some centres not stated)	-22.0	-18.7	i	1.6	i	19.3	.	.	.	.
CN(C)C(CNC(=O)c1cc(S(=O)(=O)N2CCOCC2)ccc1Cl)c1cccs1 (configuration not stated)	.	.	i	.	.	.	.	.	.	.
SMILES	697 NFkB inh	KLF5 inhibitor	ANO1 activ	Jurkat NFkB inh	TMEM16A inh	aSyn 5UTR inh	TMEM16A reconf	TMEM16A Ca cntr	Parental YFP cnt	ClC-1 inh
CC1Sc2ccc(S(=O)(=O)CCC(=O)NCc3ccc(Cl)cc3)cc2NC1=O (configuration not stated)	-13.9	-30.1	i	-1.4	25*	19.3	i	i	-1.18	-7.0
CC(C)COC(=O)COc1cc(Cl)c(Cl)cc1Cl	16.5	.	.	-4.4	.	.	.	.	.	.
CN1CC=C2C(C#N)=C(N)C(C#N)(C#N)C(Cc3ccccc3)C2C1 (configuration not stated)	.	-3.1	i	.	i	-13.2	i	i	-0.787	-15.0
O=C(NCc1ccccc1)C1(C(F)(F)F)C/C(=C/CCO)CCCO1 (configuration not stated)	9.9	.	i	8.7	i	-1.8	.	.	.	.
O=C(O)c1ccc(CNC(=O)c2ccc3c(c2)C(=O)N(Cc2cccnc2)C3=O)cc1	-11.8	-0.6	i	5.0	i	.	.	.	.	.
O=C(c1cnn2c(C(F)(F)F)cc(-c3ccccc3)nc12)N1CCCCC1c1cccnc1 (configuration not stated)	16.9	-13.8	i	9.0	i	41.7	.	.	.	.
Cc1cc(Cl)c(S(=O)(=O)N2CCSCC2)cc1OCC(=O)NC1CCCCC1	-12.1	3.8	i	36.7	100*	3.4	27.5%*	i	-0.9	-11.5
Nc1ccc2oc(-c3cccs3)nc2c1	-59.7	-119.3	i	-68.8	i	-88.8	.	.	.	.
O=C(CN1C(=O)NC2(CCCCCC2)C1=O)NCc1ccc(Cl)cc1	1.7	.	i	7.9	.	.	.	.	.	.
C=CCc1cc(C(=O)N2CCCCC2)ccc1O	-26.4	-19.3	i	-1.7	i	17.7	.	.	.	.
Cc1ccc(Cn2ccc(=O)c(OCc3ccccc3)c2C)cc1	-34.0	-75.8	i	-36.5	i	-109.5	.	.	.	.
Cc1nc(C)c(-c2ccc(SCC(=O)Nc3ccc(F)cc3F)nn2)s1	-6.2	-39.2	i	11.1	25*	15.6	i	i	-1.08	-2.0
